AmpC inh detg = inhibitors of E. coli AmpC beta-lactamase with detergent | actives 0.041% (n = 370,000) | Potency, µM (top dose mostly 114 µM), without a hit: at the highest dose activity change, negative = inhibition, usual class: inhibitors | P00811 | AmpC hydrolysis of nitrocefin, absorbance 480 nm, 0.01% Triton;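 also: potency is read from the fitted curve at half-maximal effect; 0% = no-compound wells and -100% = no-enzyme wells; nearly all actives have a fitted effect of over 25% in size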
Target sequence (P00811 whole entry, looked up): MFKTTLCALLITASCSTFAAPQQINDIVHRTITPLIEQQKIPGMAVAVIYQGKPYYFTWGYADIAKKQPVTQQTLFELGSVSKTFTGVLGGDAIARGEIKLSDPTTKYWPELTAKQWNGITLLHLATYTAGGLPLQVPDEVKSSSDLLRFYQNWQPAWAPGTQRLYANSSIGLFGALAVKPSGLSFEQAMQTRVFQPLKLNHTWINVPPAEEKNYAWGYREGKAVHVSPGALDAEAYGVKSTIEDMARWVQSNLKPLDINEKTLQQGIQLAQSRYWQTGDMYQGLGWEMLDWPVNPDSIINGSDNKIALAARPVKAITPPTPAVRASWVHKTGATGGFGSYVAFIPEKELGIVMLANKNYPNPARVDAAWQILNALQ
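AmpC (5.3 nM in the dispensed reagent) in 20 mM phosphate pH 7.0 with 0.01% (detergent screen) or 0.0001% Triton X-100 was preincubated with compounds for 15 min at room temperature. Nitrocefin was then added from an 800 uM solution, and hydrolysis was followed at 480 nm.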
AmpC no deterg = inhibitors of E. coli AmpC beta-lactamase without detergent; P00811; AID 485341; Potency, µM (top dose mostly 57.1 µM), without a hit: at the highest dose activity change, negative = inhibition, most hits filed as inhibitors; AmpC nitrocefin hydrolysis, absorbance 480 nm, 0.0001% Triton; actives 0.52% (n = 330,000);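 also: potency is read from the fitted curve at half-maximal effect; plate controls were no compound for no effect and no enzyme for full effect; nearly all actives have a fitted effect of over 20% in size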
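20 mM phosphate pH 7.0 + 0.01% (detergent screen) or 0.0001% Triton X-100; 5.3 nM AmpC reagent; cpd preinc 15 min RT; nitrocefin (800 uM stock) to start; A480 q20 s × 4 min; Activity was normalised to no-enzyme and no-compound control wells.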
Vaccinia mCherry = inhibitors of vaccinia virus infection (mCherry reporter signal) | AID 720579 | Vaccinia virus mCherry reporter infection, fluorescence | Potency, µM (top dose mostly 36.5 µM), for inactives: top-dose activity change, negative = inhibition, hits mostly inhibitors | actives 0.63% (n = 310,000); calls by dose curve; tested in A549 cells; also: potency is read from the fitted curve at half-maximal effect; % is scaled to controls: 0 for no effect and ±100 for the full control effect; nearly all actives have a fitted effect of over 35% in size
Vaccinia Venus = vaccinia inhibition (Venus reporter); Vaccinia virus Venus reporter expression, fluorescence; Potency, µM (doses to about 36.5 µM), without a hit: top-dose activity change, negative = inhibition, hits mostly inhibitors; actives 0.46% (n = 330,000); calls by dose curve; tested in A549 cells; also: potency is read from the fitted curve at half-maximal effect; % is scaled to controls: 0 for no effect and ±100 for the full control effect; nearly all actives have a fitted effect of over 30% in size
AMA1-RON2 inh = disrupts binding of P. falciparum AMA1 to RON2 | AlphaScreen AMA1-biotinylated RON2 peptide binding | Potency, µM (highest dose often 58.2 µM), without a hit: at the highest dose activity change, negative = inhibition, hits mostly inhibitors | AID 720542 | actives 0.2% (n = 360,000);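 also: potency is read from the fitted curve at half-maximal effect; 0% = vehicle wells and -100% = peptide control; nearly all actives have a fitted effect of over 45% in size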
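AMA1 (3D7) with his tag at 25 nM final met compounds first, then biotinylated RON2 peptide at 25 nM; detection used donor plus acceptor beads, 10 µg/mL apiece, read by AlphaScreen after 30 min at room temperature.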
SARS PLpro yeast-1 = inhibitors of SARS-CoV papain-like protease in yeast; Potency, µM (doses to about 32.9 µM), for the others: top-dose activity, positive = growth rescue, most hits filed as activators; S. cerevisiae expressing SARS-CoV PLpro, growth rescue; actives 0.19% (n = 330,000); calls by dose curve; also: potency is read from the fitted curve at half-maximal effect; 0% is about no effect; nearly all actives have a fitted effect of over 55% in size
SARS PLpro yeast-2 = Rescues yeast growth by inhibiting SARS-CoV PLpro; shares compounds with SARS PLpro yeast-1; yeast expressing SARS-CoV PLpro, growth phenotype rescue; calls only; actives 19% (n = 1,000); AID 652038; call rule not given here
* marks the source's active call; other numbers are inactive results; i = inactive; ? = inconclusive; nt = not tested or not shown; + = active, no number; [ ] = another dose, or the depositor's remark. An excerpt weighted towards active compounds, which were near 1.3% of everything screened. Unless noted, calls follow the shape of the dose curve; as a rule, active = well fitted curve in the direction sought with a large enough effect; inconclusive = small, poorly fitted or top-dose-only effect, or another doubt; inactive = no such curve, though single readings can be large; an effect the other way counts as inactive or inconclusive.

SMILES	AmpC inh detg	AmpC no deterg	Vaccinia mCherry	Vaccinia Venus	AMA1-RON2 inh	SARS PLpro yeast-1	SARS PLpro yeast-2
O=C(CN1CCN(c2ncccn2)CC1)Nc1ccccc1-n1cccc1	2%	61%	i	-20%	-29%	14µM*	i
COc1ccccc1CNC(=O)Cn1cccc1C(=O)c1ccccc1	?	-2%	i[7.34 µM]	0%[7.34 µM]	2%	3%	nt
CN1C(=O)SC(Nc2cccc3ccccc23)C1=O (stereo not given)	2%	-26%	nt	-20%	30%	13µM*	i
CCc1nnc(N/N=C/c2c(Cl)cccc2Cl)n1N	-2%	82%	-17%	-9%	54%	-15%	nt
CC1(C)CC(C(=O)N2CCOc3ccc(CN4CCN(Cc5ccccn5)CC4)cc3C2)CCO1 (stereo not given)	nt	nt	-12%	-7%	nt	nt	nt
COCCN=c1scc(-c2ccco2)n1/N=C/c1ccc(O)c(O)c1O	-5%	?	-27%	-12%	-24%	?	nt
O=C(/C=C/c1ccc(Br)cc1)Nc1ccc(S(=O)(=O)Nc2ncccn2)cc1	-1%	-28%	nt	nt	-2%	-1%	nt
O=C(O)c1ccc(NC2=C/C(=N/S(=O)(=O)c3ccccc3)c3ccccc3C2=O)cc1	4%	-37%	?	?	?	-21%	nt
O=c1c2c3c(sc2nc2n1CCCCC2)CCCC3	-13%	-1%	nt	nt	-10%	4.5µM*	i
CCn1c2ccccc2c2cc(CN3CCOc4ccc(C(O)c5cccnc5)cc4C3)ccc21 (stereo not given)	nt	nt	-20%	?	nt	nt	nt
Oc1ccccc1/C=N/Nc1ncc(Br)cn1	-11%	-21%	?	?	29%	?	i
CCOC(=O)c1ccc(-n2c(O)c(/C=N/NC(=O)C3COc4ccccc4O3)c3ccccc3c2=O)cc1 (stereo not given)	-6%	-33%	0%	-11%	86%	4.5µM*	i
CCc1ccc(NC(=O)c2ccc(OC)c([N+](=O)[O-])c2)cc1	-1%	-2%	-7%	-16%	10%	?	i
CC1CCN(c2c(NCC3CCC(C(=O)Nc4ccccn4)CC3)c(=O)c2=O)CC1 (stereo not given)	?	-16%	i	-17%	13%	-6%	nt
COc1ccc(C2Nc3ccccc3C(=O)N2O)cc1CN1CCOCC1 (stereo not given)	-1%	-11%	-14%	-3%	4%	22µM*	i
CCOC(=O)c1ccc(-c2ccc(C3Nc4ccccc4C(=O)N3O)o2)cc1 (stereo not given)	-2%	-51%	?	-16%	36%	5µM*	?
COc1cc(=O)n2c(c1C(=O)NCc1ccco1)CCN(Cc1c(F)cccc1F)CC2	nt	nt	i	-15%	nt	nt	nt
CCNc1ccccc(-c2ccc3ccccc3n2)c1=O	-5%	-23%	-2%	7%	4%	11µM*	i
COc1ccc(OCC(=O)Nn2c(-c3ccc(OC)cc3)nc3ccccc3c2=O)cc1	-1%	-43%	-12%	-7%	-3%	?	+
Cc1ccc(-c2cc(=O)c3cc(F)ccc3[nH]2)cc1	-6%	-8%	i	-17%	-2%	?	i
Cc1cc2nccc(C)c2cc1C	nt	nt	-7%	-14%	nt	nt	nt
CCNc1ccc2noc3c2c1C(=O)c1ccccc1-3	1%	137%	-16%	124%	?	-66%	nt
COc1ccc(S(=O)(=O)NCCN2CCOCC2)c2ccccc12	-11%	-7%	-8%	-5%	-5%	20µM*	i
O=C(N[C@@H]1c2ccccc2C2(CCN(Cc3c(O)ccc4ccccc34)CC2)[C@H]1O)c1ccccc1	nt	nt	-6%	0%	nt	nt	nt
Cc1c(C(=O)N2CCCCCC2)sc2ncnc(NCC3CCCO3)c12 (stereo not given)	nt	nt	i	-12%	nt	nt	nt
SMILES	AmpC inh detg	AmpC no deterg	Vaccinia mCherry	Vaccinia Venus	AMA1-RON2 inh	SARS PLpro yeast-1	SARS PLpro yeast-2
N#Cc1ccc(-c2ccc(C3Nc4ccccc4C(=O)N3O)o2)cc1 (stereo not given)	8%	-27%	nt	nt	nt	2%	nt
Cc1cccc(CNC(=O)c2cnn(-c3nccc(-c4cccs4)n3)c2C2CC2)n1	nt	nt	-11%	-4%	nt	nt	nt
CN(C)NC(=S)Nc1ccc(Cl)cc1	8%	-21%	i	-12%	32%	11µM*	+
COc1ccc(C(=O)NCC2Cc3cc(C)cc(-c4nc5ccccc5s4)c3O2)c(OC)c1OC (stereo not given)	nt	nt	i	-10%	nt	nt	nt
COc1ccc(S(=O)(=O)NCCN2CCOCC2)c(C)c1C	-19%	-9%	0%	-7%	-9%	0%	nt
CC1CCCCC1NC(=O)C(Cc1ccccc1)NS(=O)(=O)c1cccs1 (stereo not given)	5%	-30%	i	-7%	-9%	?	i
COc1ccc2nc(SCC(=O)Nc3ccccc3)[nH]c2c1	10%	-16%	nt	nt	-9%	nt	i
CN(C)C1C(=O)C(C(N)=O)=C(O)[C@@]2(O)C(=O)C3=C(O)c4c(O)cccc4[C@](C)(O)C3C(O)C12 (stereo not given in full)	nt	nt	-15%	-3%	nt	nt	nt
Cc1c(/C=C/c2ccnc3ccccc23)ccc(N(C)C)c1C	nt	nt	-28%	-7%	nt	nt	nt
CCSCCOC(=O)C1=C(C)NC(=O)NC1c1cc(OC)ccc1OC (stereo not given)	-3%	-7%	-24%	-15%	-1%	?	i
Cc1ccc(/C=C/C(=O)c2ccccc(=O)c2O)cc1C	?	-33%	?	-23%	62%	?	?
COc1ccc(NC(=O)c2cc(-c3ccccc3O)n[nH]2)cc1Cl	1%	-58%	-9%	2%	77%	2%	nt
CC(C)C(NC(=O)c1ccccn1)c1nnc2n1CCN(Cc1ccc3ccccc3c1)CC2 (stereo not given)	nt	nt	i	-14%	nt	nt	nt
O=C(CCNS(=O)(=O)c1cccs1)Nc1ccccc1F	1%	-23%	nt	nt	-4%	?	i
COc1cc(C(=O)NCC(=O)N/N=C(/C)c2cccs2)cc(OC)c1OC	-4%	6%	i	-6%	7%	?	i
Cc1cccc(C)c1NCc1nnc(SCC(=O)Nc2nc(-c3ccccc3)cs2)n1-c1ccccc1	?	-16%	-13%	-6%	4%	-16%	nt
Cc1cccc2sc(NNC(=O)c3ccc(S(=O)(=O)N4CC(C)CC(C)C4)cc3)nc12 (stereo not given)	1%	-43%	28µM*	?	40%	4µM*	+
CCN(CC(=O)Nc1ccc(NC(C)=O)cc1)C(=O)/C=C/c1c(C)nn(-c2ccc(F)cc2)c1C	-2%	76%	-23%	-23%	27%	?	i
Cc1sc2ncnc(N/N=C/c3ccccc3O)c2c1C	?	31%	3.5µM*	?	2%	1.1µM*	?

Screening results deposited in PubChem BioAssay by National Center for Advancing Translational Sciences (NCATS).
